# Shown are actives, neighbours in structure and some others; about 2.8% of the full set was active somewhere.
# Glyco luc inh: increase of ERlucT glycosylation luciferase signal, primary screen, N-linked glycosylation inhibitor project, D54 ERlucT cells, luminescence, set 2. D54 ERlucT glycosylation luciferase reporter, 24 h; percent of 100 nM tunicamycin response. reporter increase, % at 12.5 µM. actives 0.23% (n = 360,000). AID 588692, 2011;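 active = mean luciferase reporter signal, scaled so untreated is 0 and the glycosylation-blocking control 100, at or above a set limit in every replicate; inconclusive = mean reaches the limit but not every replicate does; inactive = mean below the limit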;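 note: luciferase carries N-glycosylation sites so blocking glycosylation raises the light; 0% = median of neutral control wells and 100% = median of 100 nM tunicamycin wells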
# PAX8 inh HTS: inhibitors of PAX8-driven TPO luciferase reporter, primary screen, RMG-I cells, single concentration. SteadyGlo, 24 h. inhibition, % at 12.6 µM. actives 1.2% (n = 360,000). AID 652154, 2013;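 active = mean replicate inhibition at least 60% with every replicate also reaching 60%; inconclusive = only one of the two criteria is met; inactive = mean below 60% and not all replicates reaching 60%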;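 note: luciferase light reporting Pax8 driven TPO promoter activity; plate controls were median of neutral control wells for no effect and mitoxantrone controls for full effect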
# Shn3 inh set2: reduction of Shn3 3'UTR firefly luciferase signal, primary screen, Schnurri-3 inhibitor project, cell-based, Clone20 osteoblasts, set 2; Clone20 osteoblast Shn3 3'UTR firefly luciferase, 24 h; inhibition, % at 12.5 µM; actives 0.52% (n = 360,000); AID 588674, 2011;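 active = mean inhibition of at least 75% with every replicate also reaching 75%; inconclusive = mean inhibition at least 75% but some replicate below; inactive = mean inhibition below 75%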;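 note: 0% = median of neutral control wells and 100% = pilot-screen positive control compound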
# Env fusion inh: inhibitors of HIV-1 Env-driven cell-cell fusion, primary screen, HeLa-JRFL effector, CEM21 target cells, luciferase | actives 1.1% (n = 360,000) | inhibition, % at 12.3 µM | AID 651610, 2012;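 active = mean replicate inhibition score of at least 50 and every replicate individually at or above 50; inconclusive = only one of the two criteria met; inactive = mean below 50 and not all replicates reaching 50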;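 note: 0% = plate neutral controls and 100% = maraviroc near 300 nM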
# NSD2 HMT inh: NSD2 histone methyltransferase inhibitors, primary screen, biochemical, AlphaScreen, single concentration, set 2 | Histone-lysine N-methyltransferase NSD2 (Homo sapiens), O96028 | NSD2 peptide methylation, 120 min | inhibition, % at 12.5 µM | actives 0.54% (n = 310,000); in the data active = inhibition above about 50%
# Target sequence (O96028 whole entry, looked up): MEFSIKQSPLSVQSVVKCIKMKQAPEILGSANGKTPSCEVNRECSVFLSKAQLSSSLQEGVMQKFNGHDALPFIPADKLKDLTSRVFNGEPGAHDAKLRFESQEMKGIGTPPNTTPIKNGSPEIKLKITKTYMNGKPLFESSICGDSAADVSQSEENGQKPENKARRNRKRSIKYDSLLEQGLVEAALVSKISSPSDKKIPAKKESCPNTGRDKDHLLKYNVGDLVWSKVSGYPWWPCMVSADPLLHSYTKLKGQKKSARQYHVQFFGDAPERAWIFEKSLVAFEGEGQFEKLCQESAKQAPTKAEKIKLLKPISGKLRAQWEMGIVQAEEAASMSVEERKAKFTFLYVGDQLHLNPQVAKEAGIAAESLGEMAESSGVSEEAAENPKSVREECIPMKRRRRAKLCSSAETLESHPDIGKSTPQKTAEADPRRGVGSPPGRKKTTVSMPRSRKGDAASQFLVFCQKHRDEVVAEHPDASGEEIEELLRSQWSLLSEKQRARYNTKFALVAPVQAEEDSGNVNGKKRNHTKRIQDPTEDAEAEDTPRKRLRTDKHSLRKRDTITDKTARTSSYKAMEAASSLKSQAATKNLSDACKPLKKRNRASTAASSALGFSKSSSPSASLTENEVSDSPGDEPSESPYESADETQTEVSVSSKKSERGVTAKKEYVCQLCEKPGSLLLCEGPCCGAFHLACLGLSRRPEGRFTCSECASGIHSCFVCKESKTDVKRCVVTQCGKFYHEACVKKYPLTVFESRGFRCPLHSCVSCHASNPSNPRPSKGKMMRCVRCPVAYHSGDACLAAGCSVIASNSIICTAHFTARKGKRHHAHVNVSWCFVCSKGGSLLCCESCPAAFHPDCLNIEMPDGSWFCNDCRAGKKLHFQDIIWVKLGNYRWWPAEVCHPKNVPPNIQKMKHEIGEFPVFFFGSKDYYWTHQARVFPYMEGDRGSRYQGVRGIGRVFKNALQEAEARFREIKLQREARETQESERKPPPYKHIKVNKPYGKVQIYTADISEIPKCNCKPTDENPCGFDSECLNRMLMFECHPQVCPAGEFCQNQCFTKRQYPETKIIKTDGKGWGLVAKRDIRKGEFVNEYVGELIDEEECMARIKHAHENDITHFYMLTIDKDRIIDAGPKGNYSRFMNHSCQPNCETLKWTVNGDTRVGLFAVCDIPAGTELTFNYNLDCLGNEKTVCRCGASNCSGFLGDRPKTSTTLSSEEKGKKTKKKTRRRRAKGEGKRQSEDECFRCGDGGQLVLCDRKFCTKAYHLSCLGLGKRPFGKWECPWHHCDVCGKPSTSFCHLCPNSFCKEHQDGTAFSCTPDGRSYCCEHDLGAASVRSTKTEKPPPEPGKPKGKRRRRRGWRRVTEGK
# EBV LMP1 NFkB: EBV LMP1-driven NF-kappaB luciferase reporter inhibitors, primary screen, cell-based, luminescence, single point | LMP1-induced NF-kappaB luciferase reporter cells | inhibition, % at 12.5 µM | actives 0.69% (n = 350,000); in the data active = inhibition above about 41%; inconclusive = no clear call, values can overlap the other calls;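 note: 0% = neutral control wells and 100% = reference inhibitor control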
# * = called active by the depositor; ? = inconclusive; · = no result given; [ ] = remark or other dose.
SMILES,Glyco luc inh,PAX8 inh HTS,Shn3 inh set2,Env fusion inh,NSD2 HMT inh,EBV LMP1 NFkB
C[C@H]1CCCCO[C@H](CN(C)C(=O)NC2CCCCC2)[C@@H](C)CN([C@@H](C)CO)C(=O)c2cc(NC(=O)Nc3ccccc3)ccc2O1,·,29,·,56*[16.7 µM],·,·
COc1ccc(-c2cc(=O)oc3c(C)c(O)ccc23)cc1,-13,26,-5,72*,-1,-5
CN(C)C(=O)CCC(=O)N1CCCC(C(=O)c2ccc3c4c(cccc24)CC3)C1 (stereo not given),3,-20,16,80*,-3,2
COc1ccccc1-c1ccc2c(c1)[C@H]1[C@H](CCN1S(=O)(=O)c1ccccc1F)[C@H](CO)N2,·,81*,·,·,·,·
O=C(C1CCCC1)N1CC[C@@H]2[C@H](CO)Nc3ccc(C4=CCCCC4)cc3[C@@H]21,·,90*,·,45[16.7 µM],·,·
Cc1cccc(C)c1NC(=O)N1CCN(c2nc3ccccc3s2)CC1,-2,·,2,72*,0,27
Cc1cc(-c2n[nH]c(=S)n2N=Cc2cccc(Oc3ccccc3)c2)n[nH]1,·,·,·,·,19,·
C/C(=C\CNc1ncnc2nc[nH]c12)CO,1,·,16,·,·,-6
OC(c1ccc(OCc2ccccc2)cc1)c1nnc(-c2ccccc2)o1 (stereo not given),-3,·,18,·,2,10
C[C@@H]1CN([C@@H](C)CO)C(=O)Cc2cc(NC(=O)Nc3ccc(F)cc3)ccc2O[C@H]1CN(C)Cc1ccc2c(c1)OCO2,·,68*,·,·,·,·
OC1CCCN(Cc2ccc3ccc4cccc5ccc2c3c45)C1 (stereo not given),57*,·,9,·,-2,-24
C=CCNc1nc(Cl)ncc1F,0,·,-27,·,2,5
O=C(CC1C(=O)NCCN1Cc1cccc(F)c1)NC1CCC1 (stereo not given),·,-27,-2,-1,-1,-8
O=C(Oc1ccc2ccc(O)cc2c1)c1ccccc1F,·,·,·,·,2,·
NC(=O)[C@H]1[C@@H]2C(=O)O[C@@H](c3ccccc3)[C@@H](c3ccccc3)N2[C@@H](c2ccccc2OCCO)[C@]12C(=O)Nc1ccccc12,·,?,·,-178[16.7 µM],·,·
O=C(N/C(=C/c1ccccc1Cl)C(=O)N1CCOCC1)c1ccccc1,2,-7,79,0,-1,67*
C[C@H](CO)N1C[C@H](C)[C@H](CN(C)C(=O)C2CCCCC2)OCCCC[C@H](C)Oc2ccc(NC(=O)Nc3ccccc3)cc2C1=O,·,47,·,60*[16.7 µM],·,·
Cc1ccc(S(=O)(=O)N(C)C[C@@H]2Oc3ccc(NC(=O)CCCN(C)C)cc3CC(=O)N([C@@H](C)CO)C[C@H]2C)cc1,·,1,·,·,·,·
O=S(=O)(NCc1ccncc1)c1ccc(F)cc1F,·,·,·,·,-5,·
COc1ccc([Si](C)(C)[C@@H]2[C@@H](CCO)O[C@]3(C(=O)N(Cc4ccc(NC(C)=O)cc4)c4ccccc43)[C@H]2C)cc1,·,107*,·,?,·,·
COCCNc1nc2c(c(=O)n(Cc3ccccc3F)c(=O)n2C)n1C,1,15,-4,1,0,7
Cc1ccc(C(O)(C(=O)NN(C(=O)c2ccccc2)c2ccccc2)c2ccc(C)cc2)cc1,-3,13,-13,-26,0,-2
O=C1C=C(c2cccs2)C[C@H](c2ccccc2)[C@H]1n1nnc([N+](=O)[O-])n1,25*,39,22,·,1,-177
COc1cc(-c2cc(OC)c3c(C)oc(C)c3c(=O)c2)ccc1O,3,·,12,·,7,3
O=C(NCCc1ccccc1)c1ccc2c(c1)OCCCO2,-20,110*,?,50,-4,85*
CCCCCCc1cc2cc(-c3nnc(-c4ccccc4O)o3)c(=O)oc2cc1O,-11,·,9,6,1,-8

# Assay outcomes (PubChem)
